Experimental data as given in PubChem BioAssay (Tox21).
Several values for one entry are separate records, joined by “and”; a condition that tells them apart may be missing. Equal values may be shown once. Results filed as inconclusive are left out. Entries that show only a call come without a potency. Activity calls are given as the source filed them. Calls come from the whole dose curve; as a rule, active = well fitted inhibition curve with a large enough effect in the signal ratio in the repeat runs (not every such curve was filed as active); inconclusive = weak or mixed curves; inactive = flat fitted curve, though single readings scatter; the % refers to the signal ratio.

Biological target: Progesterone receptor (Homo sapiens) (UniProt P06401)
Sequence (P06401 whole entry, looked up): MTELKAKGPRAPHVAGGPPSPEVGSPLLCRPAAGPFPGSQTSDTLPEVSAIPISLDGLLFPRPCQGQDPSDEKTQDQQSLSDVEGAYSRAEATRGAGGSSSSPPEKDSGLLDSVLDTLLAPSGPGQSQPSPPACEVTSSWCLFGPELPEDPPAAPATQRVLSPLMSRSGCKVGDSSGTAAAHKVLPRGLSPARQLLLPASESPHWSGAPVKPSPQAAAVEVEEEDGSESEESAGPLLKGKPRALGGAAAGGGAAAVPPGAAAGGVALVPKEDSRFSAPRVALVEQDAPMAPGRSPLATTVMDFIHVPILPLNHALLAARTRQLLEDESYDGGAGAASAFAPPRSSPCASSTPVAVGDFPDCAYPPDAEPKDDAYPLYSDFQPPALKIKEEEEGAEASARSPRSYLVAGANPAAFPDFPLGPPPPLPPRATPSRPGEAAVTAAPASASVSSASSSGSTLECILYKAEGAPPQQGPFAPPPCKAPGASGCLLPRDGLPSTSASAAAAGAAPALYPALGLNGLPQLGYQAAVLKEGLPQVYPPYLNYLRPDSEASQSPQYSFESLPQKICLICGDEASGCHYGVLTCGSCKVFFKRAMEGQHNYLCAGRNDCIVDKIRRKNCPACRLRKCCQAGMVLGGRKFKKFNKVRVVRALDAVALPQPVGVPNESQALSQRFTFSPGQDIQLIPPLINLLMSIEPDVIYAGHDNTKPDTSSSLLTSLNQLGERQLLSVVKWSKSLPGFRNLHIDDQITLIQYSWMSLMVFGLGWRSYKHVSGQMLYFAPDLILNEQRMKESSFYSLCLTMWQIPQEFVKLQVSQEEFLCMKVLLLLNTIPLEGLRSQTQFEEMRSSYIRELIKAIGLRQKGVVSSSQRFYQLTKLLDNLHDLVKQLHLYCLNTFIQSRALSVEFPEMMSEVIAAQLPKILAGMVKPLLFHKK
Experiment: qHTS assay to identify small molecule antagonists of the progesterone receptor (PR) signaling pathway (AID 1346795)
Conditions: PR-UAS-bla HEK293T, beta-lactamase FRET ratio, 16 h; series mostly up to 92.4 µM
Description: National Center for Advancing Translational Sciences [NCATS]
NIH Chemical Genomics Center [NCGC]
U.S. Environmental Protection Agency [EPA]
National Institutes of Environmental Health Sciences [NIEHS]
National Toxicology Program [NTP]
U.S. Food and Drug Administration [FDA]
Progesterone receptor (PR), a nuclear hormone receptor, plays an important role in development, metabolic homeostasis and reproduction. […] Endocrine disrupting chemicals (EDCs) and their interactions with steroid hormone receptors like PR causes disruption of normal endocrine function. To identify the compounds that inhibit PR signaling, a PR-UAS-bla GripTite cell line i.e. PR-UAS-bla HEK293T (Invitrogen, Carlsbad, CA, USA) containing a beta-lactamase reporter gene under the control of an Upstream Activator Sequence (UAS) was used to screen Tox21 10K compound library.
Tox21 Assay Protocol Summary:
PR-UAS-bla HEK293T cells were dispensed at 3,000 cells/4 uL of assay medium containing 2% charcoal stripped FBS per well into black wall/clear-bottom 1536-well plates using a Multidrop Combi (ThermoFisher Scientific, Waltham, MA) dispenser. After the assay plates were incubated at a 37C and 5% CO2 for 6 hr, 23 nL of compounds dissolved in DMSO, positive controls or DMSO only was transferred to the assay plate by a Pintool station (Kalypsys, San Diego, CA), followed by addition of 1 uL (1nM as final concentration) of Promegestone (R5020) in assay medium using a BioRAPTR FRD (Flying Reagent Dispenser, Aurora Discovery, San Diego, CA). The plates were incubated at 37C and 5% CO2 for 16 hr. Then 1 uL of LiveBLAzer B/G FRET substrate was added using a FRD. After the plates were incubated at room temperature for 2 hours, fluorescence intensity was measured by an Envision plate reader (PerkinElmer, Shelton, CT).
Potency is the fitted concentration of half-maximal effect.

Q: With `OCCOCCOCCOCCOCCO` as the compound, how does the Potency read?
A: Its Potency is “inactive”.

Q: With `COc1c2ccoc2cc2oc(=O)ccc12` as the compound, how does the Potency read?
A: Its Potency is 15.7 µM (active).

Q: How did the Potency turn out when `CCCOCC(C)O` (stereo not given) was run?
A: Its Potency is “inactive”.

Q: Which Potency does the source give for `CCCCC(=O)O` here?
A: The Potency was “inactive”.

Q: For `O=C(O)Cc1c[nH]c2ccccc12`, which Potency is on record?
A: The Potency was “inactive”.

Q: How did the Potency turn out when `N#CCC(=O)O` was run?
A: Its Potency is “inactive”.

Q: How did the Potency turn out when `COc1ccc2cc3[n+](cc2c1OC)CCc1cc2c(cc1-3)OCO2` was run?
A: The Potency was “inactive”.

Q: How did the Potency turn out when `C=C1C[C@]23C[C@@]1(O)CC[C@H]2[C@@]12C=C[C@H](O)[C@@](C)(C(=O)O1)[C@H]2[C@@H]3C(=O)O` was run?
A: The Potency was “inactive”.

Q: `OCc1ccc(Cl)cc1Cl` was tested. Which Potency did it give?
A: The Potency was “inactive”.

Q: Which Potency does the source give for `O=C1OC(=O)c2c(Cl)c(Cl)c(Cl)c(Cl)c21` here?
A: The Potency was “inactive”.

Q: Which Potency does the source give for `COc1ccc([C@@H]2CC(=O)c3c(O)cc(O[C@@H]4O[C@H](CO[C@@H]5O[C@@H](C)[C@H](O)[C@@H](O)[C@H]5O)[C@@H](O)[C@H](O)[C@H]4O)cc3O2)cc1OC` here?
A: Its Potency is “inactive”.

Q: Which Potency does the source give for `O=C(Cl)c1ccc(C(=O)Cl)cc1` here?
A: Its Potency is “inactive”.

Q: How did the Potency turn out when `CC1(C)[C@@H](O[C@H]2O[C@H](C(=O)O)[C@@H](O)[C@H](O)[C@H]2O[C@@H]2O[C@H](C(=O)O)[C@@H](O)[C@H](O)[C@H]2O)CC[C@]2(C)[C@H]3C(=O)C=C4[C@@H]5C[C@@](C)(C(=O)O)CC[C@]5(C)CC[C@@]4(C)[C@]3(C)CC[C@@H]12` was run?
A: The Potency was “inactive”.

Q: Which Potency does the source give for `CC(=O)C(C)C` here?
A: Its Potency is “inactive”.

Q: How did the Potency turn out when `O=C1O[C@H]([C@H](O)CO)C(O)=C1O` was run?
A: The Potency was “inactive”.

Q: `C[n+]1ccn(CCO)c1` was tested. Which Potency did it give?
A: The Potency was “inactive”.

Q: For `Cc1cc(C)cc(O)c1`, which Potency is on record?
A: Its Potency is “inactive”.

Q: `CC[N+](CC)(CC(=O)Nc1c(C)cccc1C)Cc1ccccc1` was tested. Which Potency did it give?
A: The Potency was “inactive”.

Q: How did the Potency turn out when `CN=C(NC#N)NCCSCc1nc[nH]c1C` was run?
A: The Potency was “inactive”.

Q: For `O=C1C(N(CO)C(=O)NCO)N(CO)C(=O)N1CO` (stereo not given), which Potency is on record?
A: The Potency was “inactive”.

Q: How did the Potency turn out when `CC(=O)CC(=O)N(C)C` was run?
A: The Potency was “inactive”.

Q: `Clc1cccc(Cl)c1NC1=NCCN1` was tested. Which Potency did it give?
A: The Potency was “inactive”.

Q: Which Potency does the source give for `O=C1CCCCCCCCCCC1` here?
A: The Potency was “inactive”.

Q: For `CC(C)c1ccc(C(C)C)cc1`, which Potency is on record?
A: Its Potency is “inactive”.

Q: With `NC(=O)NC(N)=O` as the compound, how does the Potency read?
A: The Potency was “inactive”.

Q: With `CC/C=C(\C(=O)N[C@@H]1C(=O)N2C(C(=O)OCOC(=O)C(C)(C)C)=C(COC(N)=O)CS[C@H]12)c1csc(N)n1` as the compound, how does the Potency read?
A: Its Potency is “inactive”.

Q: For `COC(=O)/C=C\C(=O)OC`, which Potency is on record?
A: The Potency was “inactive”.

Q: `CCCCCC(C)=O` was tested. Which Potency did it give?
A: The Potency was “inactive”.

Q: `CCCCCCCC(=O)O` was tested. Which Potency did it give?
A: The Potency was “inactive”.

Q: With `CS(=O)(=O)c1ccc(Cl)cc1` as the compound, how does the Potency read?
A: Its Potency is “inactive”.

Q: For `Cc1ccc(C)c(S(=O)(=O)O)c1`, which Potency is on record?
A: The Potency was “inactive”.

Q: With `CC(C)(CO)CO` as the compound, how does the Potency read?
A: The Potency was “inactive”.

Q: With `COC(=O)CCCCC(=O)OC` as the compound, how does the Potency read?
A: The Potency was “inactive”.

Q: How did the Potency turn out when `CCc1cccc(CC)c1N` was run?
A: Its Potency is “inactive”.

Q: For `O=c1n(CCCN2CCN(c3cccc(Cl)c3)CC2)nc2ccccn12`, which Potency is on record?
A: Its Potency is “inactive”.

Q: `CC(CN1c2ccccc2Sc2ccccc21)N(C)C` (stereo not given) was tested. Which Potency did it give?
A: The Potency was 61.8 µM (active) and 30.6 µM (active).

Q: For `CC1=CC(=O)CC(C)(C)C1`, which Potency is on record?
A: Its Potency is “inactive”.

Q: Which Potency does the source give for `CCCCCNCCCCC` here?
A: The Potency was “inactive”.

Q: Which Potency does the source give for `Cc1cc(C)c(O)c(C)c1` here?
A: The Potency was “inactive”.

Q: For `C[Si](C)(C)N[Si](C)(C)C`, which Potency is on record?
A: The Potency was “inactive”.
